The assay is described as follows: A549 cell viability loss – cherry-picked samples, cytotoxicity control, dose response (AID 1053184).

The structures appear in SMILES notation. Entries with a potency or affinity are not part of this list. The source made the active and inactive calls.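 The calls were made as follows: active = cell killing, with a fitted half-maximal concentration at or below twice the top valid dose tested; inconclusive = flat curve between 30% and 70% signal loss, or poor fit; inactive = effect in the rising direction, plus the rest.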

On to `C/C=C/c1ccc([C@H]2[C@@H](CO)N3C(=O)CN(Cc4ccc(F)cc4)C[C@@H]23)cc1`, for which the compound was called inactive.

For the compound `COc1ccc2c3c(n(C)c2c1)[C@@H](CO)N(CC1CC1)CC31CN(C(=O)c2ccc3c(c2)OCO3)C1`, the result was inactive.

On to `COc1cc(CN2C[C@@H]3N[C@H](C2)C3c2ccc(-c3ccc(C#N)cc3)cc2)cc(OC)c1` (stereo partly specified), for which the compound was called inactive.

Turning to `CN(C)C(=O)c1cccc(-c2ccc(C3[C@@H]4CN(Cc5ccccc5F)C[C@H]3N4)cc2)c1` (stereo partly specified), the compound was called inactive.

Take `CO[C@@H](CN(C)Cc1cc(F)ccc1F)[C@@H](C)CN(C(=O)Nc1ccc(C(F)(F)F)cc1)[C@H](C)CO`: the compound was called inactive.

Consider `CNC[C@@H]1Oc2cc(C#Cc3ccccc3OC)ccc2S(=O)(=O)N([C@H](C)CO)C[C@H]1C`, for which the compound was called inactive.

For `O=S(=O)(c1ccc(F)cc1)N1C[C@@H]2N[C@H](C1)C2c1ccc(/C=C/c2ccccc2)cc1` (stereo partly specified), the call was inactive.

Regarding `N#Cc1cccc(-c2ccc(C3[C@@H]4CN(C(=O)Nc5ccc(C(F)(F)F)cc5)C[C@H]3N4)cc2)c1` (stereo partly specified), the result was inactive.

As for `COc1cccc(-c2cccc(-c3nc(C(=O)Nc4ccc(-c5ccccc5)cc4)cc4c3[C@@H](CCO)N(S(=O)C(C)(C)C)C4)c2)c1` (stereo partly specified), the outcome was inactive.

Consider `C[C@H](CO)N1C[C@H](C)[C@@H](CN(C)Cc2ccccc2)Oc2c(NC(=O)Cc3cn(C)c4ccccc34)cccc2C1=O`, for which the outcome was inactive.

In the case of `C[C@H]1CNC(=O)[C@@H](Cc2ccc(C(F)(F)F)cc2)CCn2nncc2COC1`, the result was inactive.

The values above are taken from PubChem BioAssay AID1053184 (Broad Institute, 2014).
